# Screens from PubChem.
# ELG1 genotoxic: induces genotoxicity in HEK293T cells with luciferase-tagged ELG1. HEK293T ELG1-luciferase reporter, luminescence, 16 h. Potency, µM (highest dose often 46 µM), without a hit: at the top dose activity change, positive = activation, hits mostly activators. 330,000 tested, 1.3% active; note: % of control where 0% means no effect; nearly all actives have a fitted effect of over 60% in size
#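 Cells (2,000/well) expressing the ELG1-luciferase fusion are dosed by pin tool and kept 16 hr at 37 °C, 5% CO2. Signal comes from ONE-Glo luciferase reagent after 30 min at room temperature.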
# FLuc counter: firefly luciferase modulation, counter-screen for miR-21 project; purified FLuc, Km substrates, luminescence inhibition; Potency, µM (highest dose often 57.5 µM), for the others: at the top dose activity change, negative = inhibition, usual class: inhibitors; 360,000 tested, 6.9% active;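 note: plate controls were vehicle for no effect and reference inhibitor for full effect; nearly all actives have a fitted effect of over 55% in size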
# Target sequence (P08659 whole entry, looked up): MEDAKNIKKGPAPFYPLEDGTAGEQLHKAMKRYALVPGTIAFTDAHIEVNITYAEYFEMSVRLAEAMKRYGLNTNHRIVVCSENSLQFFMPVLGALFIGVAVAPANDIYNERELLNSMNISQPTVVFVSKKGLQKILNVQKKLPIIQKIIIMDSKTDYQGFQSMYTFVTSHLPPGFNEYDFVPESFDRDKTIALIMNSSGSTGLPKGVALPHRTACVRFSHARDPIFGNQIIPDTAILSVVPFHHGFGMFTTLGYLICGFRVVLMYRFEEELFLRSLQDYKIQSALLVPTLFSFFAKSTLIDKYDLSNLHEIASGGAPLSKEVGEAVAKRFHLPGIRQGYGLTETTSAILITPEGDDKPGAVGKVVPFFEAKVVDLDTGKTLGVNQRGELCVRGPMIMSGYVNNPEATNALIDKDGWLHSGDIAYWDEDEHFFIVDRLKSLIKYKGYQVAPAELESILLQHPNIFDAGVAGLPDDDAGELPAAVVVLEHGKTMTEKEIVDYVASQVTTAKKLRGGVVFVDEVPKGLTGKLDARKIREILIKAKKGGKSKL
#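 Purified P. pyralis luciferase (10nM final) with 10uM D-luciferin and 10uM ATP (Km levels) in 50mM Tris acetate pH 7.5, 10mM Mg acetate, 0.01% Tween-20, 0.05% BSA; qHTS 6-point titration, ~60 µM downward; luminescence read.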
# Rab9 promoter act: activators of Rab9 promoter | Huh7 Rab9 promoter-luciferase reporter, luminescence, 24 h | Potency, µM (highest dose often 9.22 µM), without a hit: top-dose activation, negative = inhibition, hits mostly activators | 320,000 tested, 2.8% active | AID 485297; note: % of control where 0% means no effect; nearly all actives have a fitted effect of over 60% in size
#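 Rab9 promoter-driven luciferase in stably transfected Huh7 cells; 1500 cells/well rested 2 h, exposed to compound in DMSO for 24 h at 37 °C, 5% CO2. Luminescence read 10 min after adding luciferase reagent at ambient temperature.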
# SMN2 splice enh: SMN2 splice variant enhancement | HEK293 SMN2-luciferase splicing reporter, luminescence, 30-36 h | Potency, µM (titrated, usually from 46.1 µM), for the others: at the highest dose activity change, positive = activation, usual class: activators | 210,000 tested, 2.8% active; note: % of control where 0% means no effect; nearly all actives have a fitted effect of over 55% in size
#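 HEK293 cells carry an SMN2 […]–luciferase reporter in which exon 7 inclusion puts luciferase in frame. Cells were plated 10-12 h before compound addition, then incubated 30-36 h at 37C. ONE-Glo luminescence was read; sodium butyrate at 4.5 mM final served as control.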
# NPC1 promoter act: activates the NPC1 promoter | 320,000 tested, 2.4% active | Huh7 NPC1 promoter luciferase reporter, 24 h | Potency, µM (top dose mostly 9.22 µM), without a hit: top-dose activation, hits mostly activators; note: % of control where 0% means no effect; nearly all actives have a fitted effect of over 60% in size
#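 Luminescence read-out of NPC1 promoter-driven luciferase in stably transfected Huh7 cells; compounds delivered in DMSO and left 24 h at 37C, 5% CO2, qHTS titration format.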
# KinaseGlo FLuc: Kinase-Glo luciferase inhibition (counter-screen); Kinase-Glo luciferase, ATP luminescence, 8 min; Potency, µM (series often up to 38.3 µM), for the others: at the top dose activity change, negative = inhibition, usual class: inhibitors; 200,000 tested, 0.28% active; AID 1379; note: % is set by controls: 0 for no effect and ±100 for the full control effect; nearly all actives have a fitted effect of over 60% in size
#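 Compound is pinned into ATP-containing buffer (10 uM ATP, imidazole pH 7.2, 7 mM MgCl2). Kinase-Glo luciferase reagent is then added. Light output is recorded following an 8-min room-temperature incubation.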
# Numbers without * were called inactive; ? = inconclusive; · = no result given; ! = not confirmed by another sample; [ ] = dose if it differs, or a comment. Rows were chosen to be rich in hits. Some 7.5% of all compounds tested hit in one or more screens of this group. Calls come from the whole dose curve; as a rule, active = well fitted curve in the direction sought with a large enough effect; inconclusive = small, poorly fitted or top-dose-only effect, or another doubt; inactive = no such curve, though single readings can be large; an effect the other way counts as inactive or inconclusive. Potency is the fitted concentration of half-maximal effect.
SMILES,ELG1 genotoxic,FLuc counter,Rab9 promoter act,SMN2 splice enh,NPC1 promoter act,KinaseGlo FLuc
Cc1ccc(NCc2nc3ccccc3n2C)cc1C,?,4.78µM*,2.82µM*,·,3.55µM*,·
CCOC(=O)C1CCN(C(=O)COC(=O)c2ccc([N+](=O)[O-])o2)CC1,0.8%,4.0%,0.0%,·,-2.4%,·
Nc1ccc(C(=O)OCC(=O)c2cccc([N+](=O)[O-])c2)cc1,9.2%,23.9µM*,12.2%,-4.3%,2.5%,-7.5%
CCC(=O)Nc1cccc(NC(=S)NC(=O)c2ccc(Cl)cc2)c1,14.7%,-20.5%,3.55µM*,?,?,2.8%
Cc1cc(NC(=S)NC(=O)C2CC2)ccc1Br,3.8%,23.9µM*,21.5%,·,-12.7%,·
COCC(C)N=C1NN=C(c2c[nH]c3ccccc23)CS1 (stereo not given),?,21.3µM*,?,·,18.7%,-1.7%
CCOc1ccc(OCC)c(NC(=O)c2cnn(-c3ccc(F)cc3)c2C2CCN(C(=O)OC(C)(C)C)CC2)c1,·,-4.6%,·,·,·,·
Cc1cc(=O)oc2cc(OCCc3ccccc3)ccc12,?,12µM*,?,·,14.4%,·
CC1CCN(S(=O)(=O)CCNC(=O)c2ccccc2)CC1,-1.1%,5.0%,2.6%,·,-2.9%,·
Cc1oc2ccc(O)c(CN3CCCCCC3)c2c1C(=O)Nc1cccc(C(F)(F)F)c1,·,-3.8%,·,-13.3%,·,·
COc1ccc(Cn2c(CO)cnc2SCc2ccc(C)cc2)cc1,·,16.9µM*,·,·,·,·
CCn1ccc2cc(S(=O)(=O)N3CCCN(C(=O)Nc4cccc(Cl)c4)CC3)ccc21,·,-11.8%,·,·,·,·
C=CCn1c(SCc2csc(-c3ccc(C)cc3)n2)nnc1-c1ccccc1OC,-4.7%,21.3µM*,2.4%,·,-0.9%,·
CN(CC(=O)Nc1ccccc1Cl)C(=O)CN1C(=O)C2CC=CCC2C1=O (stereo not given),-1.0%,·,·,·,·,·
Cc1ccccc1OCc1nnc(SCC(=O)Nc2ccc(N3CCOCC3)cc2)n1C,13.2%,?,5.5%,·,5.1%,·
COC(=O)c1ccc2nc(-c3cccc(N)c3)cn2c1,?,0.601µM*,1µM*,·,0.501µM*,-28.4%
CCC(CC)C(=O)Nc1nnc(S(=O)(=O)N2c3ccccc3CC2C)s1 (stereo not given),-4.5%,16.9µM*!,0.1%,·,-2.3%,·
Cc1ccc(Nc2nc(-c3ccc(O)c(O)c3)cs2)nc1,?,3.01µM*,-32.8%,·,-22.7%,-1.6%
CC(C)(C)n1ncc2c(=O)n(CC(=O)Nc3ccccc3)cnc21,6.3%,-9.0%,7.8%,-12.9%,4.3%,0.9%
CCOC(=O)c1ccc(-c2ccc3c(c2)CCC3)nc1C,3.66µM*,1.51µM*,1µM*,·,1.58µM*,·
COc1ccc(OC)c(NC(=O)Cn2ccn(-c3ccc(F)cc3)c(=O)c2=O)c1,·,1.4%,·,·,·,·
O=C1/C(=C/c2cccc(F)c2)Oc2cc(O)ccc21,1.2%,10.7µM*,5.4%,·,18.5%,·
Cc1ccc(CCNC(=O)c2cccc(N3CCCC3=O)c2)cc1,12.2%,?,29.2%,·,18.4%,·
CCOC(=O)Cc1ccc(NC(=O)c2ccccc2Br)cc1,10.3%,19µM*,12.1%,24.4%,14.1%,-2.6%
COc1ccc(/C=N/Nc2cc(C)nc3ccc(Br)cc23)cc1,-6.4%,21.3µM*,-4.1%[1.84 µM],·,-0.4%,·
SMILES,ELG1 genotoxic,FLuc counter,Rab9 promoter act,SMN2 splice enh,NPC1 promoter act,KinaseGlo FLuc
Cc1ccc(SC[C@H](c2ccccc2)N2CCN(CCc3ccccc3)CCC2=O)cc1,-4.3%,26.9µM*,-1.9%,·,8.8%,·
C=CCN(CC=C)c1cnn(-c2nc3ccccc3[nH]2)c(=O)c1Cl,?,6.01µM*,0.708µM*,·,2µM*,14.1µM*
Cc1c(C(=O)Nc2ccc(F)cc2)oc2ccc(S(=O)(=O)N3CCCCCC3)cc12,·,-8.1%,·,·,·,·
CSc1ncccc1C(=O)OCc1ccc(COC(=O)c2cccnc2SC)cc1,5.9%,5.2%,0.7%,-9.5%,-2.0%,-0.9%
CC(=O)c1cn(CC(=O)Nc2ccccc2C(F)(F)F)c2ccccc12,-2.1%,-1.7%,-19.3%,·,-5.8%,·
Cc1cccc(-n2ncc3c(NCc4ccco4)ncnc32)c1,?,12µM*,?,15.8µM*,8.3%,0.0%
O=C(NC1CCCCC1)c1ccc(Cn2c(SCc3ccccc3F)nc3cccnc32)cc1,·,8.49µM*,·,·,·,·
CC(C)C(=O)Nc1ccc(NC(=O)c2cccnc2)cn1,5.0%,0.2%,-0.3%,2.4%,-5.6%,-1.3%
COc1cc(/C=N/NC(=O)C2CCN(CC(O)COCc3ccccc3)CC2)ccc1O (stereo not given),-0.3%,-1.8%,-7.6%,-37.9%,-1.2%,8.6%
CCCN(CCC)C(=O)C1CCCN(c2ncnc3onc(-c4ccc(F)cc4)c23)C1 (stereo not given),·,2.1%,·,·,·,·
O=C(NC1CCCCCC1)c1c(O)c2ccccc2[nH]c1=O,?,2.69µM*,?,2.5%,1µM*,-6.6%
COc1cccc(-c2cc3nc4c(c(N5CCC6(CC5)OCCO6)n3n2)CCC4)c1,-7.9%,26.9µM*,-0.6%,-7.6%,-8.0%,2.3%
O=C(O)CC1S/C(=N/N=C/C=C/c2ccccc2)NC1=O (stereo not given),3.2%,19µM*,-0.1%,-5.5%,-2.0%,-5.5%
O=C(c1ccc2[nH]ccc2c1)N1CCCC(Nc2ccccc2)C1 (stereo not given),2.8%,-3.9%,3.4%,·,-1.3%,·
O=C(N/N=C/c1c[nH]c2ccccc12)c1cccc(Cl)c1,13.9%,21.3µM*,?,·,?,·
Cc1ccc(Cc2nc(-c3ccncc3)no2)cc1,0.0%,-13.8%,11.2%,1.6%,4.2%,-0.2%
CCCc1nc2c(sc3nc4c(cc32)COC(C)(C)C4)c(=O)n1Cc1ccco1,-3.1%,-0.8%,-3.0%,-17.1%,-2.5%,2.6%
Cc1ccc(NC(=O)Nc2cccnc2)cc1Cl,?,4.78µM*,27.7%,·,?,·
NC(=O)C1CCCN(C(=S)Nc2ccccc2)C1 (stereo not given),0.0%,0.1%,1.7%,-20.7%,-2.6%,0.5%
COc1cccc(-c2cc(C(=O)O)[nH]n2)c1,0.8%,-19.1%,-6.8%,11.5%,-2.3%,-0.8%
Cc1ccc(/C=N/NC(=O)c2c[nH]c3ccccc23)s1,13.9%,7.57µM*,0.562µM*,12.6µM*,1.58µM*,-1.3%
COc1ccc(/C=C2/C(=O)N(c3cccc(F)c3)N=C2C)c(OC)c1,-6.0%,?,-0.1%,·,2.1%,·
Cc1c(CC(=O)N[C@H](C(=O)O)C(C)C)c(=O)oc2cc3c(cc12)CCC(C)(C)O3,?,10.7µM*,1.78µM*,·,2.82µM*,·
Clc1cccc(NCc2cn3cccnc3n2)c1,14.9%,-10.9%,26.7%,13.5%,22.9%,0.2%
